Results: the supplement of paper PMC11417369
Over roughly 25,000 sequences, “ln(normalized median fluorescence intensity)” has its median near 9.3; the highest 2% begin near 10. This is one part of a sample in which the highest values are shown more often than they occur.

tested on: PF3D7_0420300 AP2 domain 1 (GST-tagged); assay: gcPBM binding intensity (ln(normalized median fluorescence intensity)); higher = stronger DNA binding
Outline: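 GST-tagged P. falciparum DNA-binding domains, expressed in E. coli (about 25 μg on average), were applied for 1 h to an Agilent 4 × 180k array of primer-extended double-stranded 36-bp intergenic genomic probes plus negative controls. The binding buffer was 1× PBS with 1% milk, 0.2 mg/ml BSA, 0.5% salmon testes DNA and 0.03% Triton X-100. Bound protein was detected with Alexa488 anti-GST antibody and scanned at 488 nm. Binding intensity is the highest Masliner-normalised natural-log median intensity across replicate spots of either probe orientation.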

Row | Sequence | gcPBM binding intensity (ln)
1 | ATATATATTTTTATTTGTACATAATTTTTTTTGTGA [XGTACX_site6378] | 9.21
2 | GTTTTCTAGTGGGGGTGTACATATTTATATTTAATA [XGTACX_site8378] | 10.2
3 | ATAATTTAAAAACATTGTACATTAATATATATGTAT [XGTACX_site8970] | 9.12
4 | TGAATATTCATGTGTGTGCGCATGTTGTTAGACCAT [GTGCAC_site9869] | 9.69
5 | TTAGATATAAAAGCATGTACTTGTATAAAATATATA [XGTACX_site8272] | 9.16
6 | TGTTACATAAAATGCACACTTTCAAATATGCTAATA [CACACA_site2925] | 9.05
7 | AAAAGCAAGTTCCAGGGTACATATATATGAAAAAAC [XGTACX_site2408] | 9.58
8 | TGTCATGATACATACACACACATACCCATACCCATA [CACACA_site5211] | 9.88
9 | ATATAAATAAACAGGTGTACTATAATGTTCATAGTA [XGTACX_site1553] | 9.47
10 | ATAAAACAAAGACACACACACATACACAAAAAAAAA [CACACA_site7752] | 10.2
11 | TCATAATGAAAACAAGCACACATACATAAAATAAAA [CACACA_site9069] | 9.7
12 | GCTTATAAAGGCAGAAGTACTGTATTCCTATATATA [XGTACX_site8865] | 9.22
13 | ATTATAAACCATAATTAACACACAAAATAAGTTACA [CACACA_site9057] | 9.75
14 | TAAATACAAAAATGCACACGAAAAGTAATATATATA [CACACA_site6151] | 9.64
15 | TAATAAAAATAAAATTGTACTAATAACATTTCATTA [XGTACX_site3703] | 8.94
16 | TATAAAATTTTTAAAAGTACATATTTTACATAATAC [XGTACX_site2193] | 9.1
17 | TATTGCCCTGGACACACACACATATATATATATATA [CACACA_site5389] | 9.88
18 | TAATTCTTGTAAAATGTGCGCAGTAGATATAGTTTT | 9.27
19 | TATATAAATGGACACACACACACCTTATAATTATTA [CACACA_site6093] | 10.2

Row | Sequence | gcPBM binding intensity (ln)
20 | AAAAAAAAAAAAGAAACACACATATATATATATATA [CACACA_site140] | 9.23
21 | CAAAAAAACAAACACACACACACACCCATATATATA [CACACA_site3653] | 10.2
22 | CCTTTATATTATAAAAGTACATAATATTTTATAAGT [XGTACX_site1629] | 8.96
23 | TATATATATATATTATGTACTCATTTATTATCTTTT [XGTACX_site8051] | 9.36
24 | TAGTTATCACATTGCACACACATTTCCTTTTACATT [CACACA_site7589] | 10
25 | ATTATGCACCAACACACACACACACTCCTAAAAAAT [CACACA_site8822] | 10.3
26 | GACCCCATATACATATGTACATACATAATATATATA [XGTACX_site1817] | 9.57
27 | AGTATAAAAATAAGCACACACACAAATATATATTTA [CACACA_site923] | 10.2
28 | AAATAAAACAGACACACACACACATACACAAAAAAA [CACACA_site7753] | 10.2
29 | TATATACCTATATACACACACATATATTATAGATAT [CACACA_site6266] | 9.82
30 | CCCACAGACGGACACACACACATATATATATATATA [CACACA_site4351] | 9.81
31 | TATGAAGAAAAGAATTGTACGATGTTTATTTTGTAT [XGTACX_site8614] | 9.22
32 | CACACGCACGGACACACACACAAAAAAAAAAAGAAA [CACACA_site6378] | 9.7
33 | ATATATGGGGCGCAGGAAAAGAGTTTTGGAAATAAA [CACACA_negctrl_site1265] | 9.2
34 | TATAATAATCCACAAGCACACACACCCACATATATA [CACACA_site8343] | 9.93
35 | TATACGCAGAAACACACACACATACACCCACATACA [CACACA_site1723] | 10
36 | TGATCAATGGATTTAACACACAAAAAAAAAAAAAAA [CACACA_site3845] | 9.11
37 | TGCTTATATCTTATAATATTTATACATCATAATAAG [CACACA_negctrl_site629] | 9.17
38 | AATATAAGCAAATACACACACACATATATATATATA [CACACA_site3805] | 10

Row | Sequence | gcPBM binding intensity (ln)
39 | GTACCTATTTCATACACACACACACGCAAACAAACA [CACACA_site6590] | 10.3
40 | TTCTATATTTTAGCTGATAATATTATGAGCTTCACT [XGTACX_negctrl_site427] | 9.08
41 | CATATACATACACATACACACATACACCCATACACA [CACACA_site8514] | 9.77
42 | AAAAAAAAAAAACACACACACACACCGACACATACA [CACACA_site5576] | 10.2
43 | AATAGAACTATTACACGTACAGAACATGAATTAGTT [XGTACX_site7518] | 9.36
44 | CCTAAATTATATTATGCACACTTAAAAATATATTTA [CACACA_site5861] | 9.14
45 | AAGAATTATATTAATAGTACATATATATTAATTTAT [XGTACX_site5713] | 9.08
46 | TTAACAAAGAAACACACACACACACCCAAAAAAAAA [CACACA_site516] | 10.2
47 | CAACATTTGAAACACACACACATACAAACAAACAAA [CACACA_site3306] | 10.2
48 | ATATATATATATATATGTACACATATATATACTCAC [XGTACX_site8043] | 9.37
49 | CCTTTATTAAATAAATGTACATATTTTTGTGTTCTT [XGTACX_site2052] | 9.4
50 | AAAAAGGAGAAACACACACACACACCCATATATATA [CACACA_site905] | 10.2
51 | AATATAAGAAAAATAACACACACATAAACATATATA [CACACA_site8899] | 10.1
52 | AACAGACAGAAACACACACACATATATATATATATA [CACACA_site3394] | 9.81
53 | ATAAAAAAAGGACACACACACATATATTTATTTATA [CACACA_site7438] | 10.1
54 | TTTTATAATTTATCTAAAAAAAAATAAAATAAAATG [TGCATGCA_negctrl_site429] | 8.67
55 | AAAAAAAAAAAATATACACACACACCGACACATAAA [CACACA_site9270] | 10.1
56 | ACTATTAACAGTGTAGTGCAAAAAGGTTAATTATTA | 9.42
57 | ATAAAATACAGATAAACACACATATAAACACCCATA [CACACA_site5381] | 9.92
